Inconclusive results are not listed. Unmarked numbers belong to inactive results. Calls come from the whole dose curve; as a rule, active = well fitted curve in the direction sought with a large enough effect; inconclusive = small, poorly fitted or top-dose-only effect, or another doubt; inactive = no such curve, though single readings can be large or run the other way.

This assay in a line: qHTS Assay for Identifying Gametocytocidal Compounds (AID 743244).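 Note: actives lower the fluorescent signal which means gametocytes are killed.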 To be noted: P. falciparum 3D7 stage III-V gametocytes, alamarBlue, 72 h; max response: active compounds read low. The procedure, abridged: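 Fluorescence at Ex 525/Em 598 nm, recorded 24 h after alamarBlue addition, reports residual metabolic activity of 3D7 gametocytes (stages III–V) following 72 h compound exposure at 37 °C, 5% CO2.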
% is set by controls: 0 for no effect and ±100 for the full control effect.

Take `C=CCOc1cc(Cl)ccc1C(=O)NCCN(CC)CC`: the max response was 9.51%.

As to `CCCC(=O)O[C@]1(C(=O)CCl)[C@@H](C)C[C@H]2[C@@H]3CCC4=CC(=O)C=C[C@]4(C)[C@@]3(F)C(=O)C[C@@]21C`, the max response is 13.2%. `CC(=O)N(CC(O)CO)c1c(I)c(C(=O)NCCO)c(I)c(C(=O)NCC(O)CO)c1I` (stereo not drawn): the max response was 13.7%. Turning to `CCOC(=O)NNc1nncc2ccccc12`, the max response was -13.4%. For the compound `CC(=O)OCC(=O)[C@@]1(O)[C@H](OC(C)=O)C[C@H]2[C@@H]3CCC4=CC(=O)C=C[C@]4(C)[C@@]3(F)[C@@H](O)C[C@@]21C`, the max response is -5.18%. Regarding `CC(COc1ccccc1)NN` (stereo not drawn), the max response was -1.29%. On to `CN(CC1(C)CCCO1)S(=O)(=O)c1ccc(Cl)c(S(N)(=O)=O)c1` (stereo not drawn), for which the max response was -10.7%. For `Nc1c(NC/C=C\COc2cc(CN3CCCCC3)ccn2)c(=O)c1=O`, the max response was -0.695%.

The record behind these values is PubChem BioAssay (NCATS).
